Assay outcomes as filed in PubChem.
MARV entry inh: inhibitors of Marburg virus binding or cell entry; Marburg virus pseudotyped entry inhibition, cell reporter; Potency, µM (series often up to 37.8 µM), for inactives: top-dose activity change, negative = inhibition, most hits filed as inhibitors; actives 1.8% (n = 300,000); AID 540276; calls by dose curve; tested in HEK293 cells; note: potency is the fitted concentration of half-maximal effect; % is set by controls: 0 for no effect and ±100 for the full control effect
Shiga inhibitor: blocks Shiga toxin action in Vero cells. Vero cells, Shiga toxin protein synthesis inhibition reporter. inhibition, % at 38.7 µM. actives 9.2% (n = 290,000). AID 2315; in the data active = inhibition mostly above about 28%, no sharp cut-off; inactive = mostly below about 43%; note: 0% is about no effect
FMDV antiviral: foot and mouth disease virus antiviral activity; FMDV antiviral cell-based qHTS; Potency, µM (series often up to 57.9 µM), for the others: top-dose activity change, negative = inhibition, most hits filed as inhibitors; actives 1.2% (n = 410,000); calls by dose curve; tested in HEK293T cells; note: read-out not given here; potency is the fitted concentration of half-maximal effect; % is set by controls: 0 for no effect and ±100 for the full control effect; nearly all actives have a fitted effect of over 45% in size
LASV entry inh: inhibitors of Lassa virus binding or cell entry | actives 1.2% (n = 300,000) | Lassa virus pseudotype entry inhibition, cell reporter | AID 540256 | Potency, µM (top dose mostly 37.9 µM), inactives show top-dose activity change, negative = inhibition, hits mostly inhibitors; calls by dose curve; tested in HEK293 cells; note: potency is the fitted concentration of half-maximal effect; % is set by controls: 0 for no effect and ±100 for the full control effect; nearly all actives have a fitted effect of over 50% in size
Cycloheximide cs: counter-screen hit for Shiga toxin inhibitors, cycloheximide. cell reporter, cycloheximide protein synthesis inhibition counterscreen. max response, %. actives 12% (n = 300,000). AID 2314; in the data active = max response mostly above about 13%, no sharp cut-off; inactive = mostly below about 14%; note: read at 38.3 µM for the half of the compounds with a filed dose; 0% is about no effect
HCV inh: blocks hepatitis C virus; Huh7.5.1 HCVcc-Cre infection, luciferase reporter, 44 h; Potency, µM (top dose mostly 41.8 µM), without a hit: at the highest dose activity change, negative = inhibition, most hits filed as inhibitors; actives 3.4% (n = 340,000); active = well fitted inhibition curve with a large enough effect; inconclusive = small, poorly fitted or top-dose-only effect, or another doubt; inactive = no such curve, though single readings can be large or run the other way; note: potency is the fitted concentration of half-maximal effect; % is set by controls: 0 for no effect and ±100 for the full control effect
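Luciferase read-out (15 sec integration) after a 15 min room-temperature substrate step quantifies HCVcc-Cre infection. Cells, 1,000 per well, had compound added 4 h post-plating, then virus at ~0.5 moi, and were cultured 44 h.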
An asterisk follows results filed as active; u = inconclusive; x = no result given; [ ] = another dose, or the depositor's remark. Shown are actives, neighbours in structure and some others; about 13% of the full set was active somewhere.

SMILES	MARV entry inh	Shiga inhibitor	FMDV antiviral	LASV entry inh	Cycloheximide cs	HCV inh
CC(C)(CO)NC(=O)Nc1ccc(Cl)c(Cl)c1	23.6%[46.1 µM]	-13.0	6.5%	u	4.5	u
O=C(Nc1nccs1)c1csc2c1CCCC2	u	88.2*	28.0%	u	36.1*	-13.6%
CCOC(=O)N1CCN(C(=O)CSc2nnc(-c3ccccc3OC)o2)CC1	2.9%[46.1 µM]	20.4	-3.0%	-6.4%	12.3	-9.1%
CN(CCc1ccccc1)C1CCCN(C(=O)Cn2cccn2)C1 (stereo unspecified)	x	-7.4	23.4%	x	1.7	22.0%
COc1ccc(COC(=O)N/N=C2/C[C@@H](O)[C@@H](O)[C@@H]3[C@@H]4C(=O)N(Cc5ccc6c(c5)OCO6)C(=O)[C@H]4CC[C@@H]23)cc1	4.1%[14.2 µM]	x	x	x	x	x
CSc1cccc(NC(=O)/C=C/c2cccc(Cl)c2)c1	u	143.4*	-12.7%	u	72.0*	u
Cc1ccccc1NC(=O)Cc1ccccc1	u	-0.9	-1.9%	3.5%	-2.5	31.4%
CCC(=O)Nc1cccc(NC(=S)NC(=O)c2cccc(C)c2)c1	u	113.6*	0.0%	u	60.2*	u
O=S(=O)(c1ccc(NC(=S)NN=C(Cc2ccccc2)Cc2ccccc2)cc1)N1CCOCC1	12.1%[46.1 µM]	9.3	-0.4%	u	13.3	10µM*
Nc1sccc1C(=O)NCc1ccccc1	x	x	-6.2%	x	x	x
O=C(N/N=C\c1cccc(OC(=O)c2ccco2)c1)c1ccc2c(c1)OCO2	u	50.4*	u	14.6µM*	32.5*	4.4%
COc1ccc(/C=N/n2c(N)nc3ccccc32)cc1OC	-20.1%	50.5	-4.2%	19.4%	28.9*	-10.2%
O=C(CC1SCCNC1=O)Nc1cccc(Cl)c1 (stereo unspecified)	u	38.9*	65.0%	5.9%	16.6*	-3.7%
S=C(Nc1ccccc1)c1nc2ccccc2s1	u	82.7*	71.1%	10.6%	56.5*	-13.2%
CCOc1ccc(NC(=O)CN2CCN(CC(=O)Nc3ccc(F)cc3F)CC2)cc1	x	x	26.7%	u	x	x
CCOc1ccc(CCN2C(=S)N([C@@H](CC(C)C)CN3CCCC3CN3C(=S)NC[C@@H]3CC(C)C)C[C@@H]2Cc2ccc(O)cc2)cc1 (stereo partly specified)	x	x	-23.1%	x	x	0.562µM*
O=C(CSc1nnnn1Cc1ccccc1)Nc1ccc2c(c1)OCO2	-6.2%	33.3*	25.5%	-14.9%	12.8*	-11.7%
CC(C)Oc1ccc(C(=O)Nc2cccc(S(=O)(=O)N3CCCC3)c2)cc1	u	x	-6.2%	u	x	2.82µM*
CCc1cc(-c2[nH]ncc2-c2ccc(OC)cc2)c(O)cc1O	u	-19.3	11.2µM*	u	-5.4	3.98µM*
COC(=O)C1C(=O)c2c([nH]c(C(=O)OC3CCCCCC3)c2C)CC1C (stereo unspecified)	-1.2%	57.0*	20.9%	x	25.1*	u
Cc1cc(C)cc(-n2ccnc2SCC(=O)Nc2nnc(C)s2)c1	x	x	0.0%	-20.9%[46.1 µM]	x	x
CC(C)CN1CCN(C2CCN(C(C)C)CC2)C(CCO)C1 (stereo unspecified)	x	-7.6	x	x	-0.6	x
COc1cccc(/C=N/n2c(N)nc3ccccc32)c1OC	u	37.5	x	-1.3%	25.4*	-6.4%
Cc1cc(C)c2c(n1)nn1c(C)c(CCC(=O)NCc3ccc(Cl)cc3)c(C)nc21	1.1%[46.1 µM]	x	5.8%	u	x	x
O=[N+]([O-])c1nn(-c2ccccc2)n(O)c1=NCCc1ccccc1	u	111.8*	8.6%	u	25.2*	11.2µM*
SMILES	MARV entry inh	Shiga inhibitor	FMDV antiviral	LASV entry inh	Cycloheximide cs	HCV inh
COc1ccc(NC(=O)O/N=C2/CCCc3ccc(OC)cc32)cc1	u	56.7	0.6%	u	11.1	2.82µM*
Cc1c(C(=O)NC2CCC(C)CC2)oc2ccccc12 (stereo unspecified)	x	61.5*	36.8%	x	45.9*	-22.8%
CCOC(=O)N1CCN(S(=O)(=O)c2ccc(C(=O)Nc3nc4ccccc4s3)cc2)CC1	-16.7%	10.8	u	-13.2%	-2.3	-13.4%
COc1cccc(-c2nc3ccccc3c(=O)n2NC(=O)c2cccnc2Cl)c1	x	2.2	10.8%	x	-2.3	6.4%
COc1ccc2c(c1)CCc1c(C(=O)NCc3cccnc3)noc1-2	u	22.9	-15.2%	13.6%	12.2*	5.3%
COc1cccc(NC(=O)c2cccnc2)c1	19.3%	31.1	39.5%	1.0%	31.6*	7.4%
O=C(CSc1ccc(F)cc1)NC1CCCCC1	x	70.6*	76.6%	x	35.6*	12.8%
COc1ccc(/C(N)=N/OC(=O)c2ccco2)cc1OC	u	113.4*	43.0%	17.5%	39.4*	u
O=C(Oc1ccc2c(=O)c(Cl)coc2c1)c1ccncc1	25.9%	-15.9	-12.2%	21.0%	3.7	5.5%
CCCc1sc(N)nc1-c1ccc(C)cc1	-12.7%	-3.1	-15.5%	1.8%	-1.3	u
CC(=O)c1cccc(OCc2cc(C(=O)N(C)CCC3CCOCC3)no2)c1	x	68.1*	22.7%	x	41.5*	-10.4%
COc1ccc(OC)c(NC(=O)CCNC(=O)Cn2cnc3ccccc3c2=O)c1	-1.3%[46.1 µM]	13.4	-18.6%	19.7%[46.1 µM]	5.4	-7.9%
COc1cc(C(C)=O)ccc1OCC(O)CN1CCN(c2cc(C)cc(C)c2)CC1 (stereo unspecified)	x	1.1	-29.5%	x	-3.5	12.6µM*
CCS(=O)(=O)c1ccc(O)c(NC(=O)/C=C/c2ccccc2)c1	u	73.3*	54.5%	4.1%	28.4*	-8.0%
Nc1nc2ccccc2n1C(=O)c1ccc(F)cc1	u	48.6	-66.1%	7.08µM*	16.3*	-0.5%
Cc1cccn2c(=O)c(/C=C(\C#N)C(=O)NC3CCS(=O)(=O)C3)c(N3CC(C)OC(C)C3)nc12 (stereo unspecified)	-16.9%[46.1 µM]	-2.6	-5.8%	-0.4%	0.9	1.2%
Cc1csc(SC(C)C(=O)Nc2ccc3c(c2)OCCO3)n1 (stereo unspecified)	x	42.2	45.6%	x	29.4*	-20.8%
NS(=O)(=O)c1ccc(NC(=O)CN2CCN(S(=O)(=O)/C=C/c3ccccc3)CC2)cc1	-18.4%[46.1 µM]	12.8	-2.1%	-0.9%	-2.1	-12.6%
CC12CCC(C(=O)Nc3ccccc3Cl)(C(Br)C1=O)C2(C)C (stereo unspecified)	-23.3%	15.0	-29.4%	u	-1.0	37.9%
O=C(CN1CCCN(S(=O)(=O)c2ccc(F)cc2)CC1)Nc1c(Cl)cccc1Cl	-34.2%[46.1 µM]	-7.7	-29.3%	4.7%[46.1 µM]	-4.0	-14.2%
Cc1nc(-c2ccc([N+](=O)[O-])cc2)nc2[nH]ccc(=O)c12	x	36.1	56.8%	x	29.8*	8.4%
Cn1c(SCC(=O)c2ccccc2)nnc1-c1ccc(O)cc1	11.1%	67.5*	52.6%	11.5%	35.2*	5.9%
